Source: PubChem
Rows were chosen to be rich in hits. Some 4.1% of all compounds tested hit in one or more screens of this group.
MEKK2mut PB1 HTS: signal of MEK5 binding to mutant human MEKK2 PB1 domain; bead flow cytometry, Alexa488-MEK5 binding to MEKK2 mutant; percent response, % at 10 µM; 290,000 tested, 0.35% active; in the data active = percent response above about 24%, passing the limit was not always enough
CHT inh: inhibitors of human choline transporter CHT; Q9GZV3; CHT-expressing cells, membrane potential dye, choline response; hits give low values; B-score at 10 µM; 310,000 tested, 0.86% active;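 active = B-score over 3 SD under the library average, and starting fluorescence ratio not unusually high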;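 note: choline stimulus applied at its EC90 after an EC20 pre-addition; B-score computed on integrated fluorescence ratio after choline addition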
MEKK3 PB1 HTS: modulators (inhibitors or enhancers) of MEK5 binding to human MEKK3 PB1 domain | Q99759 | bead-based flow cytometry, Alexa488-MEK5 binding to MEKK3; actives lie on both sides; 0 = blocked by unlabeled MEK5, 100 = vehicle | binding response (% of control), % at 10 µM | 290,000 tested, 1.4% active;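 active = binding response more than 3 SD above or below the average of its plate-row segment, actives on both sides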;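 note: Alexa488 bead fluorescence after subtracting the streptavidin-only scavenger bead signal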
Target sequence (Q99759 whole entry, looked up, the tested form may be a part): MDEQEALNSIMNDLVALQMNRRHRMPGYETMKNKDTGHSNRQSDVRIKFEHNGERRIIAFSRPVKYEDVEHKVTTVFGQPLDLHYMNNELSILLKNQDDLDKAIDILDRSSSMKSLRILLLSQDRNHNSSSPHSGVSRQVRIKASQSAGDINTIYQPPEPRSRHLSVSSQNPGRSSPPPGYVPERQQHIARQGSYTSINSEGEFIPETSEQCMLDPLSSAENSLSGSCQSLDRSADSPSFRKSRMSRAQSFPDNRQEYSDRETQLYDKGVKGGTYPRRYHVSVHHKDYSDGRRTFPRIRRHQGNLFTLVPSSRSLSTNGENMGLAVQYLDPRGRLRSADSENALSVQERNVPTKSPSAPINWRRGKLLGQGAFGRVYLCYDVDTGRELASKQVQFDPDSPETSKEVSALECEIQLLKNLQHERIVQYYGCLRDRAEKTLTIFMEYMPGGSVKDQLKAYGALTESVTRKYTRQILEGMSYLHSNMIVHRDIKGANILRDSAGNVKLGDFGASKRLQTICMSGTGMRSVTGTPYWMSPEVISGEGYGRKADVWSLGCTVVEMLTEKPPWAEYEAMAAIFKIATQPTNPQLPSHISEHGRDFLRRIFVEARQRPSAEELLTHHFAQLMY
SUMO Mot1 rescue: blocks SUMOylation pathway, rescuing yeast Mot1-301 growth; growth rescue, % at 18.8 µM; 320,000 tested, 1% active; S. cerevisiae Mot1-301 growth rescue, ATP luminescence, 38.5C; percent above DMSO median, 100 means doubled;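 active = every valid replicate shows activation above 250% relative to neutral control wells; inactive = the rest, any valid replicate at or below 250%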;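 note: OY570 slx delta 5 strain wells were the positive control but not used for scaling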
CHT allo act: allosteric activators of human choline transporter CHT; 310,000 tested, 0.49% active; B-score at 10 µM; CHT-expressing cells, membrane potential dye, choline EC20; hits give high values; LV-AA mutant CHT in HEK293 cells;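 active = initial fluorescence not abnormally high and integrated response B-score, plate-corrected, over 3 SD above library mean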
MEKK2 WT-MEK5: raises or lowers MEK5 binding to wildtype human MEKK2 PB1 domain | Q9Y2U5 | bead flow cytometry, Alexa488-MEK5 binding to MEKK2 WT; actives lie on both sides | AID 1531 | binding response (% of control), % at 10 µM | 290,000 tested, 1.1% active; in the data active = binding response below about 67% or above about 130%
The depositor's hits bear a star; i = inactive; . = no result given; + = active, no number; [ ] = another dose, or the depositor's remark.

SMILES	MEKK2mut PB1 HTS	CHT inh	MEKK3 PB1 HTS	SUMO Mot1 rescue	CHT allo act	MEKK2 WT-MEK5
Cc1cc(C(=O)COC(=O)/C=C/c2ccco2)c(C)n1C	.	.	.	-8	.	.
CCN(CC)CCNC(=O)c1ccc(NC(=O)Nc2cccc3ccccc23)cc1	30*	i	101	i	i	140*
Cc1cc(-c2csc(NCc3ccccc3)n2)c(C)n1C	1	.	84	.	.	-10*
O=C1CC(N2CCN(c3nc4ccccc4s3)CC2)C(=O)N1Cc1cccs1 (centres undefined)	10	i	109	-22	i	111
O=C(COC(=O)C1(c2ccccc2F)CCCC1)NC1CCS(=O)(=O)C1 (centres undefined)	1	i	96	298*	i	100
CCS(=O)(=O)N1CCN(CC2CC3C=CC2C3)CC1 (centres undefined)	2	i	101	349*	i	101
CC(C)CCN1CCC(N)=NC1=O	534*	.	122	.	.	422*
CC(=O)Nc1ccc(OCC(O)Cn2nc(C)c(Br)c2C)cc1 (centres undefined)	0	i	104	-2	i	105
CCOc1c(Br)cc(C(=O)N2CCCN(C)CC2)cc1OC	9	i	106	4	i	107
O=[N+]([O-])c1cc(S(=O)(=O)N2CCCCCC2)ccc1F	3	i	96	577*	i	83
Cc1ccc2c(c1)c(C)c(C)n2CC(O)CN1CCOCC1 (centres undefined)	6	i	93	465	i	-5.0*[inhibitor]
COc1ccc2c(c1OC)C(=O)O[C@@H]2[C@H]1c2c(cc3c(c2OC)OCO3)CCN1C	-1	i	107	750*	i	105
COc1ccc(/C=C/C(=O)c2ccc(C(=O)/C=C/c3ccc(OC)c(OC)c3)cc2)cc1OC	-3	.	96	.	.	94
O=S(=O)(Nc1nc2ccccc2nc1NCC1CCCO1)c1ccc(F)cc1 (centres undefined)	-12	i	88	-15	i	93
COc1ccccc1C(=O)NCCNC(=O)c1ccc(C)nc1	5	i	103	436	i	97
Cn1c(SCC(=O)c2cc(Cl)c(Cl)s2)nnc1-c1ccco1	-4	i	100	5	i	93
O=C(OCc1cc([N+](=O)[O-])cc2c1OCOC2)c1ccc2ccccc2n1	-1	i	94	292*	i	96
Cc1ccc(CN2CCNC(=O)C2CC(=O)NC2CCCCCC2)o1 (centres undefined)	0	i	100	347*	i	103
Cn1c(-c2ccncc2)nc2ccccc21	8	i	102	307	i	103
O=C(O)CCNc1cc(N2CCN(C(=O)c3ccco3)CC2)c2noc3c2c1C(=O)c1ccccc1-3	-17	i	63*[inhibitor]	-22	i	48*[inhibitor]
COC(=O)CCC(=O)OC1(C)C(=O)C=C2C=C(C3CC3)N(Cc3ccc(OC)cc3)C=C2C1=O (centres undefined)	6	i	100	4	i	96
COc1cc2c(cc1OC)C(C)N(C(=O)C1COc3ccccc3O1)CC2 (centres undefined)	-2	i	102	755*	i	102
CCn1c(=O)c(C(=O)Nc2ccsc2C(=O)OC)c(O)c2ccccc21	17	i	106	783*	i	108
CCOC(=O)C1=C(C)N=c2s/c(=C/c3cccc([N+](=O)[O-])c3O)c(=O)n2C1c1ccccc1 (centres undefined)	5	-8*	107	4	i	106
CCCN1C/C(=C/c2ccc3c(c2)OCO3)C(=O)/C(=C/c2ccc3c(c2)OCO3)C1	1	i	136*	24	i	109
SMILES	MEKK2mut PB1 HTS	CHT inh	MEKK3 PB1 HTS	SUMO Mot1 rescue	CHT allo act	MEKK2 WT-MEK5
CN1CCc2c(sc3c2c(=O)n(-c2ccccc2)c2n[nH]c(=S)n32)C1	5	i	100	-3	i	96
COc1cccc(NC(=O)CN(C)C(=O)c2ccc(-c3ccccc3Cl)o2)c1	7	i	103	-8	i	102
O=C(CCNC(=O)N1CCn2c1nc1ccccc12)NCc1ccccc1Cl	1	i	103	-6	i	105
Cc1cccc(-c2nnc(SCC#N)n2C)c1	3	i	105	-13	i	107
COc1ccc(-c2[nH]n(-c3ccc([N+](=O)[O-])cc3)c(=O)c2C=NCCN2CCNCC2)cc1	0	i	101	75	9.3*	113
CCOc1ccc(C2C(C#N)=C(N)Oc3nc[nH]c(=O)c32)cc1OC (centres undefined)	-3	i	93	334*	i	97
CC(=O)OCC(=O)C1CCC2C3CC=C4CC(O)CCC4(C)C3CCC12C (centres undefined)	.	i	.	462*	i	.
CCN(CC)CCNC(=O)Cn1ncc2ccccc2c1=O	-17	i	96	776*	i	101
N#Cc1nc(COc2ccccc2)oc1N1CCCCCC1	9	i	109	7	i	113
COc1ccccc1NC(=O)c1ccc2c(c1)OCO2	2	i	106	4	i	107
COc1ccc(S(=O)(=O)N2CCCC(C(=O)NCCN3CCOCC3)C2)cc1C (centres undefined)	-5	i	100	318*	i	98
COc1ccc(CN(C)CC(O)COc2ccc(-c3ccccc3)cc2)cc1OC (centres undefined)	10	i	105	27	i	136*
CCc1nnc(NC(=O)C2Cc3ccccc3CN2S(=O)(=O)c2c(C)c(C)cc(C)c2C)s1 (centres undefined)	-3	i	98	20	i	94
CCOC(=O)c1cnc(SCc2cccc(C)c2)nc1N	1	i	101	.	i	98
Cc1nc(N)sc1-c1csc(N(C)c2ccc(O)cc2)n1	7	i	104	60	i	106
